Results on eight compounds are retold here after PubChem BioAssay (NCATS).

Values joined by “and” are separate entries in the source; they are usually repeats but may differ in a detail not shown here. Identical values can stand only once. Inconclusive results are not listed. Active and inactive are the calls of the source. Unless noted, calls come from the whole dose curve; as a rule, active = well fitted curve in the direction sought with a large enough effect; inconclusive = small, poorly fitted or top-dose-only effect, or another doubt; inactive = no such curve, though single readings can be large; an effect the other way counts as inactive or inconclusive.

For experiment [1], the target named is Tyrosine-protein kinase Yes (Homo sapiens) (UniProt P07947). In words: qHTS for small molecule inhibitors of Yes1 kinase: Primary Screen (AID 686947).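 Note: plate controls were DMSO with enzyme for no effect and no-enzyme DMSO wells for full effect; nearly all actives have a fitted effect of over 60% in size.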 In short, it runs like this: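 Yes1 (4 nM) preincubated 20 min with compound, then 60 min room-temperature reaction with 0.1 mM ATP and 0.3 mg/mL poly(E4Y) in pH 7.5 Tris, 10 mM MgCl2. ADP measured by ADP-Glo luminescence, normalised to enzyme/no-enzyme controls.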
Chain of Tyrosine-protein kinase Yes (Homo sapiens) (P07947 whole entry, looked up): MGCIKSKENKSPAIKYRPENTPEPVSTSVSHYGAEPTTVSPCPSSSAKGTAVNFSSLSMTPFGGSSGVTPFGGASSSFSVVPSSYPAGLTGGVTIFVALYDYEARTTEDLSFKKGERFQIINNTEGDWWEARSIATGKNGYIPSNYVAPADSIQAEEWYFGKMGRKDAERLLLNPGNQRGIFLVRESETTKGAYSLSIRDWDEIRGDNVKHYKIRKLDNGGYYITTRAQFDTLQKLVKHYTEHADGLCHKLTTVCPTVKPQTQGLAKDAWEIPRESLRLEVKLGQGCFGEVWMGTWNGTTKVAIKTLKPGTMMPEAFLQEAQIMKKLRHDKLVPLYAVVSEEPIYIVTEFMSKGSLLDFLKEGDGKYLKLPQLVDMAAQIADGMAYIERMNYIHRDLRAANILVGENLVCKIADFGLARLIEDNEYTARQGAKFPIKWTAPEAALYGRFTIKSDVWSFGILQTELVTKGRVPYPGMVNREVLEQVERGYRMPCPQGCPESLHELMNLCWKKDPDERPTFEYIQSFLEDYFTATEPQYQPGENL
On the technique in general: qHTS replaces the single test concentration by a dilution series.

Experiment [2] is described as follows: qHTS for small molecule inhibitors of Yes1 kinase: Counter Assay (AID 686950).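 Note: no kinase present so only ADP-Glo detection of a fixed ADP amount is tested; luminescence from ADP-Glo reporting ADP in a fixed ATP and ADP mixture; 0% = DMSO wells with ATP plus ADP and -100% = ATP-only wells without ADP.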 In short, it runs like this:
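Enzyme-free detection counter-screen: compounds preincubated 20 min in buffer, then 0.08 mM ATP plus 0.02 mM ADP added for 60 min at room temperature; ADP-Glo luminescence. Buffer 50 mM Tris pH 7.5, 10 mM MgCl2, 150 mM NaCl; normalized to ATP+ADP and ATP-only controls.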

For experiment [3], the target named is Arylsulfatase A (Homo sapiens) (UniProt P15289). The experiment is described as follows: qHTS screen for enhancers of Arylsulfatase A (ASA1): LOPAC Validation Assay (AID 720538). In outline: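 Cell-based enhancement test: residual ASA activity in SV40-transformed I179S patient fibroblasts is measured by pNCS turnover (0.5mM final, 14h, room temperature) following 48h compound incubation; higher fluorescence indicates activation.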
Chain of Arylsulfatase A (Homo sapiens) (P15289 whole entry, looked up): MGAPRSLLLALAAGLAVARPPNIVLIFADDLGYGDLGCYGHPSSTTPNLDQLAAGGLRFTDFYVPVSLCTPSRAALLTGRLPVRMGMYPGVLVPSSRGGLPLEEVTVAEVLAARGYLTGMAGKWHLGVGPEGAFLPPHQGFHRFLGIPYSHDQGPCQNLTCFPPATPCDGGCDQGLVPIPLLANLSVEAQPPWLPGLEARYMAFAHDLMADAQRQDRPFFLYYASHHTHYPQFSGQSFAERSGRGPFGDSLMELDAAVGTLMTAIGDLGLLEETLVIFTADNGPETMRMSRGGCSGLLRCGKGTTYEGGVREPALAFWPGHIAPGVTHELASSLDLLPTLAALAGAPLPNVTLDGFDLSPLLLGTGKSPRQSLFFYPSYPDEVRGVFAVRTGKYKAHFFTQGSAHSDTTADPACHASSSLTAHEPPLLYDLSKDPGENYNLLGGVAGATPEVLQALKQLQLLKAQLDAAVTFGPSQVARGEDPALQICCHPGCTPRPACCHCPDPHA

A short description of experiment [4]: qHTS for compounds that reverse cellular toxicity of Amyloid beta (A-beta) peptide in yeast: LOPAC Validation Assay (AID 720559).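 Note: plate controls were DMSO for no effect and equimolar ferric chloride plus clioquinol rescue for full effect.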 In short, it runs like this: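 Here, A-beta-toxic yeast grow with test compounds at 30 C for 48 hr before optical density at 600 nm is recorded; data are normalized against DMSO and the FeCl3-clioquinol control.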
Experiment [5] in a line: qHTS for Activators of Parkin Expression: LOPAC Validation Assay (NLuc Reporter) (AID 720572; note: potency is the fitted concentration of half-maximal effect). In short, it runs like this: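 Neuronal cells with a Parkin promoter-driven FLuc/NLuc coincidence reporter were treated 24 h at 37 C in 7-point dose response (LOPAC). NLuc luminescence read after FLuc; signals normalized to DMSO and positive control (100%).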
A short description of experiment [6]: qHTS for Activators of Parkin Expression: LOPAC Validation Assay (FLuc Reporter) (AID 720573;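 note: 0% = DMSO and 100% = positive control compounds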). In outline: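 Readout is FLuc luminescence from neuronal reporter cells (Parkin promoter, FLuc plus NLuc) after 24 h compound exposure in dose response. Values normalized to neutral DMSO and positive-control compounds.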
In experiment [7] the target is T1, Hexokinase-4 (Homo sapiens) + Glucokinase regulatory protein (Homo sapiens) (UniProt P35557+Q14397). The experiment is described as follows: qHTS assay for inhibitors of recombinant human GCK-GKRP interaction: Diaphorase-coupled assay (AID 743205). In outline:
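Signal derives from resorufin generated by diaphorase, linked to GCK turnover of glucose (5 mM) and ATP (0.4 mM). Enzyme complex was added after a 20-minute compound preincubation and monitored for 30 minutes.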

Experiment [8] concerns the target T1, Hexokinase-4 (Homo sapiens) + Glucokinase regulatory protein (Homo sapiens). The experiment is described as follows: qHTS assay for inhibitors of recombinant human GCK-GKRP interaction: ADP-Glo assay (AID 743206).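 Note: plate controls were DMSO plus enzyme for no effect and no enzyme for full effect.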 In outline: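 GST-GCK and FLAG-GKRP (15 nM each in the dispensed mix, with 2 uM S6P) react with 0.4 mM ATP and 5 mM glucose (final) in Hepes pH 7.6 for 60 min at room temperature. ADP is measured by ADP-Glo luminescence.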

The target is the same in experiment [9]. In words: qHTS assay for inhibitors of recombinant human GCK-GKRP interaction: HTRF assay (AID 743207).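 Note: 0% = DMSO with GCK present and -100% = DMSO wells lacking GCK.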 In short, it runs like this: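 Titration screening format: recombinant GST-GCK and FLAG-GKRP at 5 nM, S6P at 2 uM, labelled anti-tag antibodies, 60 min at RT, dual-wavelength HTRF readout.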
Experiment [10] is described as follows: qHTS Assay for Identifying Gametocytocidal Compounds (AID 743244).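 For max response: % is set by controls: 0 for no effect and ±100 for the full control effect; actives lower the fluorescent signal which means gametocytes are killed.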 Note: potency is the fitted concentration of half-maximal effect. As to conditions: P. falciparum 3D7 stage III-V gametocytes, alamarBlue, 72 h; max response: stronger effect = lower value. In outline:
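In this qHTS viability screen, late-stage 3D7 gametocytes are incubated with compound for 72 h, then with alamarBlue for 24 h; reduced resorufin fluorescence marks killing.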

A short description of experiment [11]: qHTS profiling for inhibitors of Plasmodium falciparum (3D7) proliferation (AID 743322; call rule not given here;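 note: infected erythrocytes exposed to compound for 72 h before lysis; 100% = DMSO vehicle wells and 0% = 0.29 µM artemisinin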). As to conditions: P. falciparum 3D7 proliferation; at 28.7 µM (top of the series). In short, it runs like this: (§1)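 Erythrocytes infected with P. falciparum (0.3% parasitemia, 2.5% hematocrit) incubated with compounds 72 h at 37 C, 5% CO2. Lysis with saponin/Triton buffer containing SYBR Green I, overnight at room temperature in the dark; DNA fluorescence (485/535 nm) normalised to 0.29 uM artemisinin and DMSO.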

Experiment [12] is described as follows: qHTS profiling for inhibitors of Plasmodium falciparum (DD2) proliferation (AID 743323; call rule not given here). As to conditions: lower = more inhibition; at 28.7 µM (top of the series). In outline: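 P. falciparum Dd2-infected erythrocytes (0.3% parasitemia, 2.5% hematocrit) exposed 72 h at 37 C, 5% CO2. Lysis with SYBR Green, overnight at room temperature, fluorescence 485/535 nm; normalized to 0.29 uM artemisinin and DMSO.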

Experiment [13] can be described thus: qHTS profiling for inhibitors of Plasmodium falciparum (HB3) proliferation (AID 743324).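 Note: 100% = DMSO vehicle wells and 0% = artemisinin-treated control wells.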 Particulars: Plasmodium falciparum HB3 blood-stage proliferation; at 28.7 µM (top of the series). In outline: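 P. falciparum HB3 grown in erythrocytes (0.3% parasitemia, 2.5% hematocrit final) with compound for 72 h at 37 C, 5% CO2. Parasite DNA detected by SYBR Green after saponin/triton lysis overnight; normalized to 0.29 uM artemisinin and DMSO.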

The nature of experiment [14]: qHTS profiling of the MIPE4 collection as inhibitors of Plasmodium falciparum (3D7) proliferation (AID 743344; call rule not given here;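 note: scaled between DMSO vehicle wells and 0.29 µM artemisinin as full inhibition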). Particulars: P. falciparum 3D7 in erythrocytes, SYBR Green DNA fluorescence, 72 h; at 28.5 µM (top of the series). In outline: as §1
Experiment [15] in a line: qHTS profiling of the MIPE4 collection as inhibitors of Plasmodium falciparum (DD2) proliferation (AID 743345; call rule not given here). As to conditions: P. falciparum Dd2 in erythrocytes, SYBR Green DNA, 72 h; at 28.5 µM (top of the series). In short, it runs like this:
as §1

A short description of experiment [16]: qHTS assay for small molecule agonists of the antioxidant response element (ARE) signaling pathway measured by Nrf2-dependant transcriptional activity (AID 720636; active = well fitted curve in the direction sought with a large enough effect in the repeat runs; an effect the other way counts as inactive or inconclusive; note: potency is the fitted concentration of half-maximal effect). In outline:
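Reporter gene assay, HepG2 ARE-luc: 16 hr compound, 37 C, 5% CO2; read-out luciferase luminescence.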

Experiment [17] in a line: qHTS assay for small molecule agonists of the antioxidant response element (ARE) signaling pathway measured by Nrf2-dependant transcriptional activity - cell viability counter screen (AID 720653; active = well fitted curve in the direction sought with a large enough effect in the repeat runs; an effect the other way counts as inactive or inconclusive; note: % is set by controls: 0 for no effect and ±100 for the full control effect). As to conditions: ARE-bla HepG2 viability, CellTiter-Glo ATP luminescence, 16 h; stronger effect = lower value. In short, it runs like this:
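ARE-bla HepG2 cells treated with compounds for 16 h at 37C; this counter screen measures viability as intracellular ATP by CellTiter-Glo luminescence after 30 min at room temperature.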

Experiment [18] in a line: qHTS assay for cell viability of HEK293 cells (AID 743288). For max response: % is set by controls: 0 for no effect and ±100 for the full control effect. Note: nearly all actives have a fitted effect of over 50% in size. Note: potency is the fitted concentration of half-maximal effect. As to conditions: ATP luminescence (CellTiter-Glo), 18 h; max response: stronger effect = lower value. In short, it runs like this:
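Luminescent ATP quantitation served as the viability read-out. Cells (parental HEK293, 2,000/well) received compounds after at least 5 h at 37 C and were exposed for 18 h before a 30 min room-temperature reagent step.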

Experiment [19] in a line: qHTS assay for cell viability of the p53RE-bla HCT-116 cell line (AID 743292). Note: % is set by controls: 0 for no effect and ±100 for the full control effect; nearly all actives have a fitted effect of over 55% in size. In outline:
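Readout: CellTiter-Glo luminescence after 30 min RT. Treatment: compounds in DMSO, 16 h, 37 C. Cells: CellSensor p53RE-bla HCT-116, 4,000/well, preincubated 5 h.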

Experiment [20] can be described thus: qHTS assay for small molecule antagonists of the retinoid-related orphan receptor gamma (ROR-gamma) signaling pathway - cell viability counter screen (AID 720652; active = well fitted curve in the direction sought with a large enough effect in the repeat runs; an effect the other way counts as inactive or inconclusive;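 note: compound exposure lasted 16 hr before ATP read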; note: potency is the fitted concentration of half-maximal effect). In outline: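 Luminescence from CellTiter-Glo after 30 min at room temperature reported cellular ATP as the cytotoxicity measure. Cells were the CHO reporter line with doxycycline-induced ROR-gamma expression, exposed to compound for 16 hr at 37 C.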

T1 sequence (P35557 whole entry, looked up): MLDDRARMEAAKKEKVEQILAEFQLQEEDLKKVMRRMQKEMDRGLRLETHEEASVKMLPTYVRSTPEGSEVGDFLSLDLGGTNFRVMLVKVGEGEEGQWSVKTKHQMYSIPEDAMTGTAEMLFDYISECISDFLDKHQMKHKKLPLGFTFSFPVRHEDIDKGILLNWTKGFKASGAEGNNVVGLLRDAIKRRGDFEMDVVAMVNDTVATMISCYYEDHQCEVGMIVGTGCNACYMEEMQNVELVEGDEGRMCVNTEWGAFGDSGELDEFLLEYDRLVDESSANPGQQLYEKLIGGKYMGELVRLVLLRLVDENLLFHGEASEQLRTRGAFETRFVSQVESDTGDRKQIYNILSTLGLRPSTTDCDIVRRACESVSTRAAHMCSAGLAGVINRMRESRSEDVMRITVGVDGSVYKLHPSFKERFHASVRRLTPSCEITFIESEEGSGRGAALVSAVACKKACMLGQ
T1 sequence (Q14397 whole entry, looked up): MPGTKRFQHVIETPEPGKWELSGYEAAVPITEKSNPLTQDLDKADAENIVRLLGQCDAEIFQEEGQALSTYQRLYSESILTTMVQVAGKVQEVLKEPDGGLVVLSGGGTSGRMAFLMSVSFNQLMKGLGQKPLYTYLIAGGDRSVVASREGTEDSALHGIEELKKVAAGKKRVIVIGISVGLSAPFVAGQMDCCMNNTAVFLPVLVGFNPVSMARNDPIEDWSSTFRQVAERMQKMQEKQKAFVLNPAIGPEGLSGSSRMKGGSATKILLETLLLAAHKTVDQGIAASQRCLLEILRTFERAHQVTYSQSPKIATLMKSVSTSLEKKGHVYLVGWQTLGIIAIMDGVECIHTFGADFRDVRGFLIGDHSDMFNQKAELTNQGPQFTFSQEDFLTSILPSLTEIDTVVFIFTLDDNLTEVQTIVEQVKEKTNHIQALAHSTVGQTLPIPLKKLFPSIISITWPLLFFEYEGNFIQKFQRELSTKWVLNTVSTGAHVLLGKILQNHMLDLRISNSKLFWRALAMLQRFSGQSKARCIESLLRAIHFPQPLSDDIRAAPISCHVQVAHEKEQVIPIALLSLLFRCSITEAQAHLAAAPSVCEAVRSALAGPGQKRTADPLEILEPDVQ

Turning to `O=C(O)c1nn(Cc2ccc(Cl)cc2Cl)c2ccccc12`, the compound was classed as inactive in experiment [1], in [2], in [4], in experiment [6], in experiment [7] and in experiment [8]. The result in experiment [9] was inactive. Further, the Potency result in experiment [3] and in experiment [5] was “inactive” throughout. Also, the max response in experiment [10] is -7.97% (inactive) and 31% (inactive). The compound also returned a remaining parasite growth % (stronger effect = lower value) in [11] of 86.6%. The compound further gave an activity, percent of control in [12] of 60.1%. Also, the remaining proliferation (% of control), lower = more inhibition in experiment [13] was determined as 104%. This compound displayed a parasite growth, % of DMSO control in experiment [14] of 75.4%. In experiment [15], this compound yielded a parasite growth remaining, % of DMSO control (lower = more inhibition) of 99.8%.
For `CCCCCCCCC(=O)NCc1ccc(O)c(OC)c1`, in experiment [16], the Potency result was “inactive”. The max response is -1.94% (inactive) in experiment [17], -2.23% (inactive) in experiment [10] and -11.8% (inactive) in experiment [18]. Also, the compound was classed as inactive in experiment [19].
On to `CCOP(=S)(OCC)O/N=C(\C#N)c1ccccc1`, for which the results for the max response in experiment [17], in experiment [10] and in experiment [18] were 4.22% (inactive), -3.66% (inactive) and -1.29% (inactive), respectively. The compound was classed as inactive in [19].
For the compound `CN(C)C(=S)SSC(=S)N(C)C`, the Potency is 42.2 µM (active) in [16], 33.5 µM (active) in experiment [20], 66.2 nM (active) in [10] and 44.7 µM (active) in experiment [18]. Besides, the max response in experiment [17] was -25.3% (inactive). Besides, in experiment [19], the compound was called inactive.
As to `CC[n+]1c(-c2ccccc2)c2cc(N)ccc2c2ccc(N)cc21`, the Potency entry in experiment [16] and in experiment [20] was “inactive” throughout. Further, the max response in experiment [17] was -16.8% (inactive). For the same compound, the Potency in experiment [10] is 1.41 µM (active) and 6.31 µM (active). Besides, the outcome in [19] was inactive.
As to `COC(=O)C1=C(C)NC(C)=C(C(=O)OC)C1c1ccccc1[N+](=O)[O-]`, the Potency in [5] was 23.1 µM (active).
As to `COc1ccc(C(=O)N2CCCC2=O)cc1`, the Potency result in [3] and in experiment [5] was “inactive” throughout. The call in experiment [4], in [6], in [7], in [8] and in experiment [9] was inactive. The max response in experiment [10] is -3.61% (inactive) and 29.8% (inactive). The compound also displayed a parasite growth, % of DMSO control in experiment [14] of 90.2%. The same compound showed a parasite growth remaining, % of DMSO control (lower = more inhibition) in [15] of 19.7%.
Regarding `CNC(=O)Oc1ccc2c(c1)[C@]1(C)CCN(C)[C@@H]1N2C`, the result in experiment [7] was inactive.
